Assay results: PubChem BioAssay
Calls of active or inactive are those of the source.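 The calls were made as follows, unless noted: active = NADPH fluorescence slope more negative than the mean of all samples by about 3 SD, 99.7% confidence; inactive = the rest.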

Legend:
[1] = molecular target: Voltage-gated potassium channel subunit beta-2 (Rattus norvegicus) (UniProt P62483); test: KvBeta enzyme negative modulators, primary screen, biochemical, NADPH fluorescence (AID 622;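 active = fluorescence slope higher than the sample average by over 3 SD, cut at about -0.22 in these data, passing the limit was not always enough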;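 also: slope of raw intensity against log time taken from 70 to 1610 s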); conditions: recombinant KvBeta, 4-cyanobenzaldehyde reduction, at 10 µM, stronger effect = higher value
[2] = molecular target: Voltage-gated potassium channel subunit beta-2 (Rattus norvegicus) (UniProt P62483); test: KvBeta positive modulators, primary screen, biochemical, NADPH fluorescence (AID 623); conditions: Recombinant KvBeta, NADPH fluorescence decrease slope, 10 min; at 10 µM; stronger effect = lower value;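 also: fluorescence intensity change per second fitted from 20 to 320 s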
[3] = molecular target: Alpha-2C adrenergic receptor (Homo sapiens) (UniProt P18825); test: modulators of alpha2C/GIRK thallium flux, primary screen, cell-based, HEK293 alpha2C/GIRK1/2 (AID 624;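 active = fluorescence slope after compound addition differing from the mean of all screened samples at 99.7% confidence, in either direction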;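 also: slope of fluorescence ratio to pre-addition baseline per second over 15 to 24 s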); conditions: thallium flux BTC fluorescence, at 10 µM, actives lie on both sides
[4] = inhibitors of Sendai virus-induced IRF3 signaling, primary screen, TLR/RLR signaling modifier project, cell-based, Sendai virus stimulus, luciferase, 10K MLSCN set (AID 602276;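 active = inhibition at or above 50% at 10 µM; inactive = inhibition below 50%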;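 also: firefly luciferase from ISG56 promoter only with Renilla not read in this screen; 0% = Sendai virus plus DMSO and 100% = medium plus DMSO without virus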); conditions: HEK293 RL24 IRF3 luciferase reporter, at 10 µM, stronger effect = higher value
[5] = inhibitors of poly I:C-induced TLR3 signaling, primary screen, cell-based, poly I:C stimulus, luciferase, 10K MLSCN set (AID 602277;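 active = inhibition of the reporter signal at or above 50%; inactive = inhibition below 50%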); conditions: HEK293-TLR3 RL24 IRF3 luciferase reporter, at 10 µM, stronger effect = higher value
[6] = inhibitors of larval lipid processing in zebrafish, primary screen, whole organism, PED6 fluorescence, gall bladder and intestine (AID 686;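 active = a full or partial loss of lipid-probe fluorescence in the fish gall bladder, intestine or both, judged by eye; inactive = no fluorescence loss, or compound toxic to the fish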;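 also: larvae 5 to 7 days old with five fish per well; signal comes from phospholipase A2 cleavage of quenched PED6 carried via bile; overnight exposure to compound and PED6 before scoring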); conditions: Zebrafish larvae PED6 lipid processing, fluorescence scoring; screened at 20 µM (by protocol)
[7] = inhibitors of E-selectin induction by TNFa, primary screen, imaging, HUVEC, immunofluorescence, MLSMR starter and 10KST1 sets (AID 487;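 active = visually confirmed hit in the image check and inhibition above 20%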;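 as to inhibition: signal is fraction of cell area covered by stained E-selectin grains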;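 as to nuclei count: 100% = median nuclei count of all wells on the same plate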); conditions: HUVEC TNFalpha-induced E-selectin immunofluorescence imaging, at 2 µM; inhibition: stronger effect = higher value; nuclei count: measured here: cell number, toxicity
[8] = DUSP6 inhibitors restoring Erk phosphorylation by chemical complementation, primary imaging in DUSP6-transfected HeLa (AID 609;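 active = compounds giving at least 50% inhibition in the cell-based MKP-3 phosphatase rescue imaging test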;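 as to inhibition: phospho-Erk level distribution per well compared with pooled transfected vehicle control wells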); conditions: HeLa MKP-3 transfected, phospho-Erk imaging KS statistic, at 10 µM, cells stimulated with TPA for 15 min
[9] = molecular target: Dual specificity protein phosphatase 6 (Homo sapiens) (UniProt Q16828); test: as above; conditions: HeLa MKP-3 transfected, phospho-Erk imaging KS statistic; at 10 µM; stronger effect = higher value; cells stimulated with TPA for 15 min
[10] = molecular target: Muscarinic acetylcholine receptor M4 (Homo sapiens) (UniProt P08173); test: compounds altering M4/GIRK thallium flux, either direction, primary screen, M4 allosteric agonist project, cell-based, HEK293 M4/GIRK, BTC-AM (AID 625;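 active = fluorescence slope after compound addition differing from the mean of all tested samples at 99.7% confidence, mostly higher but some lower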;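 also: thallium influx through GIRK channels coupled to M4 in HEK293 cells with BTC-AM dye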); conditions: at 10 µM, actives lie on both sides
[11] = inhibitors of Chlamydomonas gravitaxis, primary screen, whole organism, Chlamydomonas reinhardtii, WT vs cilia-less mutant, absorbance, 96-well (AID 463189;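 active = inhibition at or above 50% relative to wild type and mutant plate controls; inactive = inhibition below 50%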;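 also: 0% = wild type cc124 cells in DMSO and 100% = ciliumless bld1 mutant cells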); conditions: OD600 absorbance, 2 days, at 10 µM, stronger effect = higher value

Chain of Voltage-gated potassium channel subunit beta-2 (Rattus norvegicus) (P62483 whole entry, looked up): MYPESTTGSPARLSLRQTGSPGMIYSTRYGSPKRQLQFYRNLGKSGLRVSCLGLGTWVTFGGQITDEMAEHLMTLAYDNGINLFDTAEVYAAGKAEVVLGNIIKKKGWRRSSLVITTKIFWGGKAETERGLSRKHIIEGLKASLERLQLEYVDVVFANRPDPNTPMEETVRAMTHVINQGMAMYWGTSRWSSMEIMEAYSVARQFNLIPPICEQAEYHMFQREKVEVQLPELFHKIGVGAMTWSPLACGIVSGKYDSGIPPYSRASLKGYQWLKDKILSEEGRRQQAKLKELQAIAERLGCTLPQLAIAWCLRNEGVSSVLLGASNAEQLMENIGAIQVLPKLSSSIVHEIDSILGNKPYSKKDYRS
Chain of Alpha-2C adrenergic receptor (Homo sapiens) (P18825 whole entry, looked up): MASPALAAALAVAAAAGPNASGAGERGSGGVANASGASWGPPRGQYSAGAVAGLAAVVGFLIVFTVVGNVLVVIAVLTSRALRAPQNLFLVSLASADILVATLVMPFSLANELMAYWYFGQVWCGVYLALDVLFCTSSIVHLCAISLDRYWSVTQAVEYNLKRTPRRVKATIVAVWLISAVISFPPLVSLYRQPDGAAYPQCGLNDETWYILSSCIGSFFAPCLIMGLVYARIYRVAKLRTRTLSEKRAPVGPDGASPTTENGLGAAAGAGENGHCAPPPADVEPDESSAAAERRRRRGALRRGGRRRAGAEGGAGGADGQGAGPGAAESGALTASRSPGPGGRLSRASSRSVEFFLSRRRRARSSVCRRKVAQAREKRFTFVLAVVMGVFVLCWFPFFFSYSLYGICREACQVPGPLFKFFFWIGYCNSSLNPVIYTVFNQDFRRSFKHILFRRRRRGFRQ
Chain of Dual specificity protein phosphatase 6 (Homo sapiens) (Q16828 whole entry, looked up): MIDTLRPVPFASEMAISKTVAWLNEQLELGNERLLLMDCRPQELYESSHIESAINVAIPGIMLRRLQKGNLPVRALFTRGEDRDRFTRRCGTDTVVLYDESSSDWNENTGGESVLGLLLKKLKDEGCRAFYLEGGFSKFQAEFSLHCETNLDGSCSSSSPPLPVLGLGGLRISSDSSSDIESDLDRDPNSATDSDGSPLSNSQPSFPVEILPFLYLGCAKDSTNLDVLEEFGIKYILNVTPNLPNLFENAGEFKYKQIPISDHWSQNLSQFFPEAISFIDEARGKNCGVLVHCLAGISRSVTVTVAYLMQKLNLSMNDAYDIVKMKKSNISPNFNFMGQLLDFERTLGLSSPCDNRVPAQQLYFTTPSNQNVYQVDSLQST
Chain of Muscarinic acetylcholine receptor M4 (Homo sapiens) (P08173 whole entry, looked up): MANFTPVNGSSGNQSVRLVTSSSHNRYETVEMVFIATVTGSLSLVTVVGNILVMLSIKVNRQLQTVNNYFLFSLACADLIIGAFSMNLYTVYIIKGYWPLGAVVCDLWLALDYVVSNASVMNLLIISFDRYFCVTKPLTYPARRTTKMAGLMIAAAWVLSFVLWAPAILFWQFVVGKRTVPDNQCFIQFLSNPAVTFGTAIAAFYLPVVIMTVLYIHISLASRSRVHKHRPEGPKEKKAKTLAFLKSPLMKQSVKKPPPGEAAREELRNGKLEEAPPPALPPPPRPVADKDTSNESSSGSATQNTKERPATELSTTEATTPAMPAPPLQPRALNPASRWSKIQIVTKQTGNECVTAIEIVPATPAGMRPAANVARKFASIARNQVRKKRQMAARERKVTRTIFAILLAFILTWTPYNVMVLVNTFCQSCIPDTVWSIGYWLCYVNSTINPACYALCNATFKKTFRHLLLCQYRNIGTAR

| SMILES | fluorescence slope [1] | NADPH fluorescence slope [2] | slope [3] | inhibition [4] | inhibition [5] | outcome [6] | inhibition [7] | nuclei count [7] [%] | z-score ([8]; measured here: cell density z-score) | z-score ([8]; measured here: nuclear c-Myc green intensity z-score) | z-score ([8]; measured here: nuclear pErk red intensity z-score, stronger effect = higher value) | inhibition [9] | fluorescence slope [10] | inhibition [11] |
| --- | --- | --- | --- | --- | --- | --- | --- | --- | --- | --- | --- | --- | --- | --- |
| Cc1cc(C)cc(N(CC(=O)Nc2cccc(C)n2)S(=O)(=O)c2c(C)noc2C)c1 | -0.598 (inactive) | -3.4e-05 (inactive) | 0.00547 (inactive) | 11.9% (inactive) | 42.2% (inactive) |  |  |  |  |  |  |  |  |  |
| CCOC(=O)C1CCCN(C(=O)c2cc3c(-c4cccc(OC)c4)nn(C)c3s2)C1 (configuration not stated) | -0.355 (inactive) | -3.7e-05 (inactive) | 0.00666 (inactive) | -33.2% (inactive) | 39.4% (inactive) | inactive |  |  |  |  |  |  |  |  |
| COc1ccc(C(=O)C2CCCCC2=O)cc1 (configuration not stated) | -0.407 (inactive) | -7e-05 (inactive) |  |  |  | inactive | 43.3% (inactive) | 127 | -0.682 | -0.8 | 1.6 | -2.07% (inactive) | 0.00364 (inactive) | 20% (inactive) |
